Data as given in PubChem BioAssay AID1259343 (VanderVen Lab, College of Veterinary Medicine, Cornell …, 2017).
Screen size: about 6,200 compounds; about 2,900 (47%) were called active. The set was probably picked from earlier hits. The list shows a part of the results. Values without a mark were called inactive. No stated cut-off is given here; in the data, active means inhibition above about 50%; inactive means the rest.

Assay: Mycobacterium tuberculosis growth inhibition, primary screen (AID 1259343)
Settings: inhibition: at 10 µM, active compounds read high; outcome: 10 uM

| Compound | inhibition |
| --- | --- |
| CC(NC(=O)c1cc(Br)ccc1O)c1ccccc1 (configuration not stated) | 17.3% |
| Nc1ccc(Oc2ccc(Oc3ccc(N)cc3)cc2)cc1 | 72.7% (active) |
| O=C(CSc1nnc(SCc2ccccc2)s1)NN=Cc1ccc([N+](=O)[O-])cc1 | 83.1% (active) |
| O=C(NC(=S)Nc1cc(Cl)c(Cl)cc1Cl)C1CC1 | 82.6% (active) |
| S=C1Nc2ccccc2C2CC=NN12 (configuration not stated) | 55.7% (active) |
| C=CCSc1nnc(-c2sc3ccccc3c2Cl)o1 | 66.8% (active) |
| c1ccc(-c2nc(NCCc3ccccn3)c3ccccc3n2)cc1 | -27% |
| CCCOC(=O)c1cc(Br)ccc1NC(=O)c1ccc(C)nc1 | 8.93% |
| CN1CCc2c(sc(NC(=O)CS(=O)(=O)c3ccccc3)c2-c2nc3ccccc3s2)C1 | 25.4% |
| N#CC(C#N)=NNc1ccccc1 | -41.6% |
| CSc1nc(N2CCCC2)c2cnn(CCNC(=O)c3cccs3)c2n1 | 9.6% |
| COCCN=c1scc(-c2ccc(Br)cc2)n1N=Cc1ccc(F)cc1 | 40.8% |
| O=C(NCc1ccc(F)cc1)c1c(O)nc2sccn2c1=O | 59.5% (active) |
| CC1(C(=O)Nc2nc(-c3cccc(Cl)c3)ns2)CCOCC1 | 89.4% (active) |
| C=Cc1ccc(Cn2cc(C(=O)NCc3ccco3)sc2=O)cc1 | 7.16% |
| CCOc1ccc2ccccc2c1C(=O)Nc1cc(C)nn1-c1nc(C)cc(=O)[nH]1 | 101% (active) |
| CCc1c(C)nc(-n2nc(C)cc2NC(=O)c2cc3ccccc3o2)[nH]c1=O | -38.5% |
| N#CCSc1nc2c(c(C3CC=CCC3)c1C#N)CCC2 (configuration not stated) | 66.1% (active) |
| Cc1ccc(-n2cc(-c3ccccc3)c3c(NCCCO)ncnc32)cc1Cl | inactive |
| CC1CCCN(Cc2csc(NC(=O)c3cccc(I)c3)n2)C1 (configuration not stated) | 50.6% (active) |
| COc1ccc(N2CN=C3SCC(=O)N3C2)cc1 | 95.9% (active) |
| O=C1C2=C(Nc3ccccc3SC2c2cccs2)c2ccccc21 (configuration not stated) | 21.4% |

| Compound | inhibition |
| --- | --- |
| CCCc1cc(NCC2CCCO2)n2nc3nc(C)cc(C)c3c2n1 (configuration not stated) | 98.6% (active) |
| COc1cccc(Nc2nc(C(N)Cc3ccc(C(F)(F)F)cc3)cs2)n1 (configuration not stated) | 75.8% (active) |
| O=C1c2ccccc2C(=O)c2c1ccc(O)c2O | 101% (active) |
| CC(=O)Nc1ccc(OCc2nnsc2Cl)cc1 | 85.4% (active) |
| Cc1ccn2cc(C(=O)Nc3nc4ccccc4s3)nc2c1 | 50.8% (active) |
| O=C1c2ccccc2S(=O)(=O)N1c1cccc(Cl)c1 | inactive |
| NC(=O)c1ccccc1OCc1ccccc1C(F)(F)F | 42.9% |
| O=C(c1cc2cc(Cl)ccc2o1)N1CCN(S(=O)(=O)c2ccccc2Cl)CC1 | 42.3% |
| COc1ccc(-c2noc(CN3CCCC(OCc4ccccn4)C3)n2)cc1 (configuration not stated) | 50.2% (active) |
| Cc1cc(/C=C(/Cl)c2nc(-c3cccs3)no2)cc(C)c1O | 32.2% |
| CN(CCCc1ccccc1)Cc1nc(C2CC2)no1 | 78.2% (active) |
| COc1cc2c(cc1NC(=O)CC(C)=NNC=O)oc1ccccc12 | 95.5% (active) |
| O=C(Nc1ccc(N2CCN(C(=O)c3ccc(-c4cccc(Cl)c4)s3)CC2)nc1)c1ccco1 | 38.5% |
| O=c1ccc(-c2ccc(F)cc2)nn1Cc1ccc(Br)cc1 | 46.8% |
| Cc1cc(/C=C/c2ccc3cc(N(C)C)ccc3[n+]2C)c(C)n1-c1ccccc1 | 48.1% |
| CN1CCc2c(sc(NC(=O)c3ccccc3)c2-c2nc3ccccc3s2)C1 | 29.3% |
| CC(NC(=O)c1cnsn1)c1cccc(Cl)c1 (configuration not stated) | 42.3% |
| Cc1ccc(-c2c(C)nn3c(NCCc4ccccc4)cc(C)nc23)cc1 | -2.64% |
| CCOC(=O)c1ccc(NC(=O)c2cc3cc([N+](=O)[O-])ccc3oc2=N)cc1 | 62.9% (active) |
| CN(Cc1cccc(F)c1)C(=O)c1ccc(NC(=O)C2CC2)s1 | -11.3% |
| CCC(C)(C)C1CCC(=NNc2ccc([N+](=O)[O-])cc2)CC1 (configuration not stated) | 74.3% (active) |
| O=C(CCl)Nc1nc(-c2c[nH]c3ccccc23)cs1 | -41.1% |

| Compound | inhibition |
| --- | --- |
| O=C(O)c1sc2cc(Cl)ccc2c1Cl | 87.1% (active) |
| O=C1C(=Cc2ccc(OC(F)F)cc2OC(F)F)Oc2cc(O)ccc21 | 56.9% (active) |
| CCc1c(C)nc(-n2nc(C)cc2NC(=O)Cc2ccc(OC)c(OC)c2)[nH]c1=O | 101% (active) |
| NC(=O)C1CCN(C(=O)CCC2CCCC2)CC1 | -28.4% |
| CC1CN(C(=O)Nc2ccccc2C(F)(F)F)c2cccnc2N1 (configuration not stated) | 24.7% |
| CCN(CC)CCCC(C)NC(=O)c1cc(-c2ccc(OC)cc2)nc2cc(C(C)(C)C)nn12 (configuration not stated) | 58.1% (active) |
| CN(C)CCCNc1ncnc2c1c(-c1ccccc1)cn2-c1ccc(Br)cc1 | 97.2% (active) |
| CCOc1cc(Cl)ccc1NC(=O)Nc1cccnc1 | 32% |
| CCCc1cc(=O)[nH]c(-n2nc(C)cc2NC(=O)c2ccc(F)cc2)n1 | 101% (active) |
| C=CC[n+]1c(-c2ccccc2)csc1Nc1ccccc1OC | 88.1% (active) |
| NC1=NN(c2ccccc2)CC1 | 82.6% (active) |
| Brc1ccccc1-c1nnc(CSc2nnnn2C2CC2)o1 | 28.9% |
| O=C(NCCc1ccc(F)cc1)c1ccc(-c2cccc(Cl)c2)s1 | 28.2% |
| O=[N+]([O-])C1=C(Nc2ccc(-c3ccccc3)cc2)CS(=O)(=O)C1 | 95.9% (active) |
| Fc1cccc(-c2nnn(CCc3ccccn3)n2)c1 | 65.1% (active) |
| CCOc1cccc(-c2cnc(NC(C)=O)cn2)c1 | 23.7% |
| O=C(NCCC12CC3CC(CC(C3)C1)C2)c1ccc2c(=O)n3c(nc2c1)CCCCC3 | 67% (active) |
| Cc1nnsc1C(=O)Nc1ccc(C(=O)OC2CCCC2)cc1 | -6.8% |
| CCc1ccc(/C=C/S(=O)(=O)Nc2onc(C)c2C)cc1 | 68.3% (active) |
| Cc1cc(NC(=O)CSc2ccc(-c3ccc(C)c(C)c3)nn2)no1 | 33.5% |
| CN(CCNc1ccc2c(c1)C(=O)CCC2)c1ccccc1 | 75.6% (active) |
| CCCc1nc(C(=O)N2CCOC(c3ccc(Cl)cc3)C2)cs1 (configuration not stated) | 28.4% |

| Compound | inhibition |
| --- | --- |
| COc1ccc(NC(=O)Nc2cccc(-c3ccc(N4CCCC4)nn3)c2)cc1 | 66.1% (active) |
| CCCCCCNS(=O)(=O)c1ccc(Br)s1 | 78.5% (active) |
| Cc1ccc(NC(=O)C2CC(=O)N(C3CC3)C2)cc1C(F)(F)F (configuration not stated) | 63.6% (active) |
| COC(=O)c1ccccc1NCc1cc(=O)oc2cc(O)c(O)cc12 | 75.9% (active) |
| N#Cc1c(Cl)cccc1Oc1cccc(C(=O)O)c1 | 6.19% |
| CC(C)c1nc2c(c(=O)c3ccccc3n2C)c(=O)n1Cc1ccccc1 | -29.9% |
| COc1ccc(CNc2ccc([N+](=O)[O-])cc2)cc1 | 4.07% |
| O=C(NS(=O)(=O)c1ccc(Br)s1)c1ccc(Cl)cc1Cl | 82.9% (active) |
| Cc1ccc(Cl)c(OCCCOc2cccc3cccnc23)c1 | 71.6% (active) |
| O=C(NCCOc1cccc(C(F)(F)F)c1)c1ccc(Cl)c([N+](=O)[O-])c1 | 54.2% (active) |
| COc1cccc(C(=O)Nc2ccc(S(=O)(=O)C(F)F)cc2)c1 | -1.65% |
| Cc1ccccc1N1CCN(Cc2ccc(C#CCO)s2)C(C)C1 (configuration not stated) | 76.9% (active) |
| O=c1c2c(F)c(F)c(F)c(F)c2on2c3c(nc12)CCCC3 | 44.8% |
| CC(C)c1cc(=O)n2[nH]cc(-c3ccccc3)c2n1 | -1.37% |
| COc1ccc(Cl)cc1C(=O)Nc1cc(C)nn1-c1nc(C)c(C)c(=O)[nH]1 | 100% (active) |
| COc1ccc(CC(=O)N2CCC(c3nc(-c4ccc(C(F)(F)F)cc4)no3)CC2)cc1 | 76.9% (active) |
| CN(Cc1ccc(-n2cccn2)cc1)S(=O)(=O)c1cccs1 | 10.7% |
| Fc1cccc(Nc2cc3[nH]c(-c4cccc(F)c4)cc3cn2)c1 | 30.6% |
| O=C(NN=Cc1c[nH]c2ccc(Br)cc12)C1CC1 | 13.7% |
| CCCS(=O)(=O)N1CCc2[nH]c3ccc(F)cc3c2C1 | 22.7% |
| COc1ccccc1Nc1nnc(SCC(=O)c2ccc(O)c(O)c2)s1 | 83.9% (active) |
| O=C(Nc1ccc(OCc2ccco2)c(Cl)c1)N1CCOCC1 | 79% (active) |

| Compound | inhibition |
| --- | --- |
| O=C(O)c1ccc(Oc2cc(Cl)ccc2Cl)cc1 | 45.5% |
| O=C(NCCO)c1ccc(OCc2ccc(Cl)s2)cc1 | -5.18% |
| C(=Nn1c(-c2ccccc2)csc1=NCCc1ccccc1)c1ccccn1 | 21.8% |
| O=[N+]([O-])c1cnc(Nc2ccccc2Cl)c([N+](=O)[O-])c1 | -16.6% |
| CC(NC(=O)COc1ccccc1F)C1CC2CCC1C2 (configuration not stated) | 95.6% (active) |
| Cc1cccc(-c2ccc(NC(=O)C3CCN(Cc4nccs4)CC3)cc2)c1 | 37.9% |
| Cn1cc(C(=O)Nc2cccc(C(F)(F)F)c2)c2[nH]c(=O)n(-c3ccc(F)cc3)c(=O)c21 | 24.6% |
| FC(F)Oc1ccc(N=C2SCC3CCCCN23)cc1 (configuration not stated) | 82.4% (active) |
| NC(CCc1ccccc1)c1csc(Nc2nncc3ccccc23)n1 (configuration not stated) | 81% (active) |
| OC(c1cc(F)cc(Cl)c1)c1ncc(-c2ccc(Cl)cc2)[nH]1 (configuration not stated) | 86.1% (active) |
| Cc1ccc(NC(=O)N(C)Cc2ccccc2F)cc1Cl | 4.94% |
| COc1cc(C=Nc2ccc3ncccc3c2)cc(OC)c1OC | -5.15% |
| O=C(c1cc2cc(F)ccc2[nH]1)N1CCCC(CO)(Cc2cccc(Cl)c2)C1 (configuration not stated) | 68.2% (active) |
| O=C(NNc1ccc(Cl)c(Cl)c1)c1ccc(NC(=O)C2CC2)cc1 | 96.5% (active) |
| C=CCNC(=S)Nc1ccc(Cl)c(Cl)c1 | 21.1% |
| Fc1ccc(-c2[nH]ncc2CN2CCC(c3ccccc3F)C2)c(F)c1 (configuration not stated) | 84.8% (active) |
| CC(C)(C)n1c(NC(=O)c2ccc(F)cc2Cl)nc2ccccc21 | -8.71% |
| O=C(O)CCc1nnc(SCc2cccc(Cl)c2)[nH]c1=O | 34.4% |
| CC(C)n1c(=O)[nH]c2ccccc21 | 19.6% |
